Experiments:
[1] = biological target: T1, Ephrin type-B receptor 1 (Homo sapiens) (UniProt P54762); conditions: at 10 µM
T1 sequence (whole entry): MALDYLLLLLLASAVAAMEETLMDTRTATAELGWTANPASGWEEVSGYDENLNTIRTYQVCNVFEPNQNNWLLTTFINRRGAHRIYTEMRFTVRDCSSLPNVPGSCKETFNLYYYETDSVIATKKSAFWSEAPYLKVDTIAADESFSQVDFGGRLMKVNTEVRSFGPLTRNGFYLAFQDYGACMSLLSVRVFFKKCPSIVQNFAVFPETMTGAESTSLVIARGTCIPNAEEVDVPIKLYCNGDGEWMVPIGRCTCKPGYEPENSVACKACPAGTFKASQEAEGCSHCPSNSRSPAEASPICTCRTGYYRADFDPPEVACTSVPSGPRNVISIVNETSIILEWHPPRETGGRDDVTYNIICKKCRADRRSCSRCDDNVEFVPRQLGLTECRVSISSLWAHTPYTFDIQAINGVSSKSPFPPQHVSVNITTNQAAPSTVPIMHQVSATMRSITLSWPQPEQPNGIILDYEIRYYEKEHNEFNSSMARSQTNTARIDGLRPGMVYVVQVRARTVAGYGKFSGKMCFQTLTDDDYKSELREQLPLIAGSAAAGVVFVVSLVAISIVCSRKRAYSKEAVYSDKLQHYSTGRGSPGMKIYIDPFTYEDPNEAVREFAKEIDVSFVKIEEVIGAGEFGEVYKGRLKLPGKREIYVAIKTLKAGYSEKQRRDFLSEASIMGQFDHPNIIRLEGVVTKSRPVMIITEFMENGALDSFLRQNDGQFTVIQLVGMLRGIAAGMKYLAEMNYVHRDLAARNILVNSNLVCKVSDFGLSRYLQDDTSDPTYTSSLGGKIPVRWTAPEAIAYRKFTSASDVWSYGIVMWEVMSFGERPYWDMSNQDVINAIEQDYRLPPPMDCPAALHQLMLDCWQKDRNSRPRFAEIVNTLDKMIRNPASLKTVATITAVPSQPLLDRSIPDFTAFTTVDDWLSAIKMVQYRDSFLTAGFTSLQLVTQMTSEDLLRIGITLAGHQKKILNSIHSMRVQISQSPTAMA

[2] = biological target: T2, Ephrin type-B receptor 2 (Homo sapiens) (UniProt P29323); conditions: at 1 µM
T2 sequence (whole entry): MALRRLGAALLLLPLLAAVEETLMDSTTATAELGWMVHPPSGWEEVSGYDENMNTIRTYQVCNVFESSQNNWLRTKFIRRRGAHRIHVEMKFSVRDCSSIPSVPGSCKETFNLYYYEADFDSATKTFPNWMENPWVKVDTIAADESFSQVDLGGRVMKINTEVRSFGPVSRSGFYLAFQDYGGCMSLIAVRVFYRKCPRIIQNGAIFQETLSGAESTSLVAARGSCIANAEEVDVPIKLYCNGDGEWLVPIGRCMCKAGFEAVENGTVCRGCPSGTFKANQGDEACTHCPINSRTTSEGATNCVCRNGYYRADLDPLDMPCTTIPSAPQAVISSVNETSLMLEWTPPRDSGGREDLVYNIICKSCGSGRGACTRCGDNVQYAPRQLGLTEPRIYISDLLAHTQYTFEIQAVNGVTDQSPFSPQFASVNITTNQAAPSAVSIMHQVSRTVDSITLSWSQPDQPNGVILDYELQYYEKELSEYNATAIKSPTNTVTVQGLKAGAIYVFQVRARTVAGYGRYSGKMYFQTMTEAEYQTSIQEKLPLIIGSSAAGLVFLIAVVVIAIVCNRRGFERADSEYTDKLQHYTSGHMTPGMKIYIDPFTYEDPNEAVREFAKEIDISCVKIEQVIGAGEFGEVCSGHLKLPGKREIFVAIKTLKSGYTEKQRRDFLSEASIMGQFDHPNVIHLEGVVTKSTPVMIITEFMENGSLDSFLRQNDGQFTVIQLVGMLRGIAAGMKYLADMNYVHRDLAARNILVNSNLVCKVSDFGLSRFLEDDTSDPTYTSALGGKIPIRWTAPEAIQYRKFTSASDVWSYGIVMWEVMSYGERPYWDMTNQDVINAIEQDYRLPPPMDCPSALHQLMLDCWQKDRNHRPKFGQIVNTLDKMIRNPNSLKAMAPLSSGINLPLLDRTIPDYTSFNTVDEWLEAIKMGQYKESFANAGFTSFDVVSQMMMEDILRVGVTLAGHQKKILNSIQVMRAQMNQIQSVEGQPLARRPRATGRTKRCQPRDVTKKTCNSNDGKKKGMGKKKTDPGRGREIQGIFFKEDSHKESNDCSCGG

[3] = biological target: T2, Ephrin type-B receptor 2 (Homo sapiens); conditions: at 10 µM
[4] = biological target: T3, Ephrin type-B receptor 3 (Homo sapiens) (UniProt P54753); conditions: at 1 µM
T3 sequence (whole entry): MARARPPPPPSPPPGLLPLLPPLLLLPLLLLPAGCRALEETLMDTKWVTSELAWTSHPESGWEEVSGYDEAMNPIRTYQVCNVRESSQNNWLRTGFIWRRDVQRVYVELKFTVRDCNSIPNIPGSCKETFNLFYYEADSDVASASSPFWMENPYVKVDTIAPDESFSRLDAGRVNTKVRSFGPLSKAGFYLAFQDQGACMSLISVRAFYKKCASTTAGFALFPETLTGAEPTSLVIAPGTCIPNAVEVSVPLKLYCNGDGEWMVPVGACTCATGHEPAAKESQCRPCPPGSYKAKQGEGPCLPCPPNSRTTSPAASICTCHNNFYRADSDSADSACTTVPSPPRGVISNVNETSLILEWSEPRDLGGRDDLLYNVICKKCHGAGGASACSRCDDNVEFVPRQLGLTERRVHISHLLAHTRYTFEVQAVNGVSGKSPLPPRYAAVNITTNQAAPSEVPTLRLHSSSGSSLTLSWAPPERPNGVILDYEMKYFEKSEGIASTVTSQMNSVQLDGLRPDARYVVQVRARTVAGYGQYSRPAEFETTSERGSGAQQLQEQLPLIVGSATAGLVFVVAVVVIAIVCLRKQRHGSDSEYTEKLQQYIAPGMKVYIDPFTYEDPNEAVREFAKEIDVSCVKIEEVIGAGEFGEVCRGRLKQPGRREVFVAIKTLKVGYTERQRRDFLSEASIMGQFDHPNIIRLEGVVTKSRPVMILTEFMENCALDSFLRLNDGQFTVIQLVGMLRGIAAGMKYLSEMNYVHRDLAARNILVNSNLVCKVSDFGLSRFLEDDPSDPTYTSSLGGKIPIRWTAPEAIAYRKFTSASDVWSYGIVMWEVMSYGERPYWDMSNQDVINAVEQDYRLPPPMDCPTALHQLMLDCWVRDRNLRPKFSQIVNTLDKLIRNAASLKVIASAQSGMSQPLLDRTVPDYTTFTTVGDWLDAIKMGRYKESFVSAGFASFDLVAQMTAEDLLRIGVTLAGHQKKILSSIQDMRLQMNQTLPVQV

[5] = biological target: T3, Ephrin type-B receptor 3 (Homo sapiens); conditions: at 10 µM
[6] = biological target: T4, Ephrin type-B receptor 4 (Homo sapiens) (UniProt P54760); conditions: at 1 µM
T4 sequence (whole entry): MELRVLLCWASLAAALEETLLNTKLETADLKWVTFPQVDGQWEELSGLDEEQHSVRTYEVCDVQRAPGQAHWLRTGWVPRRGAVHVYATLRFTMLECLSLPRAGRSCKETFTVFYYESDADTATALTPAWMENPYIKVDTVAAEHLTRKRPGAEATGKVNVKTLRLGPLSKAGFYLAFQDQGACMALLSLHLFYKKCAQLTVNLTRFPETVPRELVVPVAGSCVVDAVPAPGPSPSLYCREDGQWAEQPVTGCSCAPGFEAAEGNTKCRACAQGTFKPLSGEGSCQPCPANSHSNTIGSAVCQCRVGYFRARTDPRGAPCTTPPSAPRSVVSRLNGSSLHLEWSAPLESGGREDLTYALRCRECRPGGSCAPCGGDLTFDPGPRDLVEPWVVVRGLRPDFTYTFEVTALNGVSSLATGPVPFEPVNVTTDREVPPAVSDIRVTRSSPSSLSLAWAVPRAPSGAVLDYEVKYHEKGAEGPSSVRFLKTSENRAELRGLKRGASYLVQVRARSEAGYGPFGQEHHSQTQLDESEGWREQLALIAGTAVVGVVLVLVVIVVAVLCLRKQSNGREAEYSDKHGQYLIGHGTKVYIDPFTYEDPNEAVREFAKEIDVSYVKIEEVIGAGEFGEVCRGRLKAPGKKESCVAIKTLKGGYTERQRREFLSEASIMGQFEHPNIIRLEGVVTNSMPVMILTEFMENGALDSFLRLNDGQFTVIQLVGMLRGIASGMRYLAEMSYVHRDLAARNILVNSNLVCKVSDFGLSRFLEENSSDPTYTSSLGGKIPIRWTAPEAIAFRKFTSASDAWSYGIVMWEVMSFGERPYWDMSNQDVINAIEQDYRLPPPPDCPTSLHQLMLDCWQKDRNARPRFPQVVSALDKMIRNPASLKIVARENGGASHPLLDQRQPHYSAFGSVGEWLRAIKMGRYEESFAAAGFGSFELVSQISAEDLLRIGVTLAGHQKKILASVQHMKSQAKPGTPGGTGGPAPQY

[7] = biological target: T4, Ephrin type-B receptor 4 (Homo sapiens); conditions: at 10 µM
[8] = biological target: Receptor tyrosine-protein kinase erbB-4 (Homo sapiens) (UniProt Q15303); conditions: at 1 µM
[9] = biological target: Receptor tyrosine-protein kinase erbB-4 (Homo sapiens) (UniProt Q15303); conditions: at 10 µM
[10] = biological target: Focal adhesion kinase 1 (Homo sapiens) (UniProt Q05397); conditions: at 1 µM
Sequence of Focal adhesion kinase 1 (Homo sapiens) (Q05397 2-1052 limits assumed): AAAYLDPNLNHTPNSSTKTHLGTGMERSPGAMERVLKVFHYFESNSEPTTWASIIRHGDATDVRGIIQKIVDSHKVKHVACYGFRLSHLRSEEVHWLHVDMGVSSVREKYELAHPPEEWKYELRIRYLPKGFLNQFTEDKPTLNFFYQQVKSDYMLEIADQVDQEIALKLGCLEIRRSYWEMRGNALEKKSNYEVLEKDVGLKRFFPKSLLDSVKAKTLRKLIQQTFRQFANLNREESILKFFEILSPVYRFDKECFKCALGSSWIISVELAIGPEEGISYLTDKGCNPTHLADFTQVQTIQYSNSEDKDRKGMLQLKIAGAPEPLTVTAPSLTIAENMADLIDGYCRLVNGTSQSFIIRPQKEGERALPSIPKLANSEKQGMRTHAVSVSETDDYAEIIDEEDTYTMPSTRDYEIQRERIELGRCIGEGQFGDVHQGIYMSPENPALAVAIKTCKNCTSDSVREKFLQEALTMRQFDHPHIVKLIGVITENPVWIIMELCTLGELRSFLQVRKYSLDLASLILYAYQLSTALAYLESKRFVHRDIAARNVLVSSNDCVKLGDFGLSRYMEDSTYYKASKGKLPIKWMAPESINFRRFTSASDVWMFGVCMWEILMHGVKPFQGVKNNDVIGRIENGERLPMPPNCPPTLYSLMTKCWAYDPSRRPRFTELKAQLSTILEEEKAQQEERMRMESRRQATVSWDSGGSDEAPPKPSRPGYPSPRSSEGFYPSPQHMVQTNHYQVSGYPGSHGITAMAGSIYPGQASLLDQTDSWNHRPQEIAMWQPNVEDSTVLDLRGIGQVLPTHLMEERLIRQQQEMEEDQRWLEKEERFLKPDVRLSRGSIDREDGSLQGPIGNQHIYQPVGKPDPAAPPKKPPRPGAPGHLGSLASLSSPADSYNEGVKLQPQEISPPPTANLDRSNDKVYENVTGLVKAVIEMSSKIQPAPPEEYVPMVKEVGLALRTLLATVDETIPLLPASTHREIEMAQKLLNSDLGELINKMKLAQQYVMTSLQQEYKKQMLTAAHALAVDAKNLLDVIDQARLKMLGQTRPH

Sequence of Receptor tyrosine-protein kinase erbB-4 (Homo sapiens) (Q15303 whole entry): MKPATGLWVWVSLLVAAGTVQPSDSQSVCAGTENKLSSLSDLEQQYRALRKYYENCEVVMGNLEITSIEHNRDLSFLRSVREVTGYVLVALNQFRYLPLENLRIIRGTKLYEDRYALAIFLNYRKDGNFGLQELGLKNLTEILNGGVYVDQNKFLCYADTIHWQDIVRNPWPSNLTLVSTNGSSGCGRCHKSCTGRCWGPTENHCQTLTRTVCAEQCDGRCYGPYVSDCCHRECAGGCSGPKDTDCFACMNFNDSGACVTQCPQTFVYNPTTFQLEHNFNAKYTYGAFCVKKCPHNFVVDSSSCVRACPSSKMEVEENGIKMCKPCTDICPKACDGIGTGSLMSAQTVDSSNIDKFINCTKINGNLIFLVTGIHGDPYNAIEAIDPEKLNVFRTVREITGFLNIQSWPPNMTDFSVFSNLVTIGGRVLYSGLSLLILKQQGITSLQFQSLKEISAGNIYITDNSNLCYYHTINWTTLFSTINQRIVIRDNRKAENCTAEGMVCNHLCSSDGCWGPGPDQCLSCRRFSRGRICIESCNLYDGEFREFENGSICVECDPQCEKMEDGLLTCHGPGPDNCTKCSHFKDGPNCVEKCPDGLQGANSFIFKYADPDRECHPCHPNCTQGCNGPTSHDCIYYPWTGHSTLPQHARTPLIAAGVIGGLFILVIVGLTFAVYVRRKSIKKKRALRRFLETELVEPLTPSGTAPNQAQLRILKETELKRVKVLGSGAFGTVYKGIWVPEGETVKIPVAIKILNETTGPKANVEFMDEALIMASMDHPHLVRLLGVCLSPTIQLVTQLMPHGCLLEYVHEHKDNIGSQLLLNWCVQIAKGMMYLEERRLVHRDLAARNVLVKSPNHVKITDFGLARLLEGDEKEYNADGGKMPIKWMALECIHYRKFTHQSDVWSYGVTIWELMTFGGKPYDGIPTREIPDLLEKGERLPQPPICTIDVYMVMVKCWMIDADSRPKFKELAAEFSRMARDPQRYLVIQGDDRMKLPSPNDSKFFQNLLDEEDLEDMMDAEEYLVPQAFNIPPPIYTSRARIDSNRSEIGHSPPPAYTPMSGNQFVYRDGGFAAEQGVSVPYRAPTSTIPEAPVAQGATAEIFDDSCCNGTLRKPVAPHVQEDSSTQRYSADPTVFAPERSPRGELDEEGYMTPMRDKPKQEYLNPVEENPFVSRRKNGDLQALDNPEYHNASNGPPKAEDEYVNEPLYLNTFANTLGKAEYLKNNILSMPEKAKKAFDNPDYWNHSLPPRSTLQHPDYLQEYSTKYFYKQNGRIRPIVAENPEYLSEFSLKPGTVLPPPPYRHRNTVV

O=C1Nc2ccc3ncsc3c2/C1=C/c1c[nH]cn1
residual activity [1]: 9%
residual activity [2]: 87%
residual activity [3]: 29%
residual activity [4]: 120% (inactive)
residual activity [5]: 131%
residual activity [6]: 79%
residual activity [7]: 29%
residual activity [8]: 88%
residual activity [9]: 102%
residual activity [10]: 73%
